# Shown are actives, neighbours in structure and some others; about 6.8% of the full set was active somewhere.
# C diff HTS: C. difficile growth inhibitors, primary screen, HTS; Clostridium difficile clinical isolate growth, OD600, 24 h; active compounds read low; growth activity, negative = inhibition, % at 16 µg/mL (by protocol); 86,000 tested, 0.25% active; AID 1259249, 2017;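 active = mean growth activity at or below -80% and every replicate also at or below -80%; inconclusive = mean at or below -80% but some replicate above -80%; inactive = mean growth activity above -80%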;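 note: 0% = DMSO wells and -100% = levofloxacin 16 µg/mL wells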
# Pf Dd2 inh: P. falciparum Dd2 growth inhibitors, primary screen, SYBR Green fluorescence, single dose replicates; 94,000 tested, 2.3% active; 72 h; active compounds read low; activity change, % at 10 µM; in the data active = activity change below about -80%; inconclusive = no clear call, values can overlap the other calls
# T cruzi growth-1: T. cruzi intracellular proliferation inhibitors, primary screen, cell-based, beta-gal Tulahuen parasites, NIH3T3 host, luminescence; T. cruzi beta-gal in NIH3T3, GalScreen luminescence, 90 h; inhibition, % at 8.34 µM; 77,000 tested, 5.9% active;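 active = mean inhibition above about 93%, with at least 55% of replicates each passing it, limit read from the data, passing the limit was not always enough; inconclusive = only one of those two conditions holds; inactive = neither condition holds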
# T cruzi growth-2: T. cruzi intracellular proliferation inhibitors, confirmation, cell-based, NIH3T3 host, beta-gal parasite, luminescence, cherry-pick; shares compounds with T cruzi growth-1; T. cruzi beta-gal in NIH3T3, GalScreen luminescence, 90 h; inhibition, % at 8.35 µM; 5,600 tested, 72% active; AID 651739, 2012;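 active = mean replicate inhibition above about 95% and at least 55% of replicates individually reaching it, limit read from the data; inconclusive = only one of the two criteria is met; inactive = neither criterion is met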
# T cruzi growth-3: inhibitors of intracellular T. cruzi replication, confirmation, NIH3T3 host cells, beta-gal parasites, cherry-pick, set 2 | shares compounds with T cruzi growth-1 | 5,600 tested, 21% active | inhibition, % at 2.09 µM | T. cruzi beta-gal in NIH3T3, GalScreen luminescence, 90 h;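 active = mean inhibition above about 95%, with at least 55% of replicates also reaching it, limit read from the data; inconclusive = meets just one of the two conditions; inactive = meets neither condition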;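 note: plate controls were neutral control median for no effect and positive control median for full effect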
# 3T3 cytotox: cytotoxicity in mouse NIH/3T3 fibroblasts, confirmation, cytotoxicity control for T. cruzi proliferation inhibitor project, cell-based, cherry-pick, single point | NIH/3T3 viability, CellTiter-Glo ATP luminescence, 90 h | cytotoxicity (signal decrease), % at 8.35 µM | shares compounds with T cruzi growth-1 | 5,600 tested, 14% active;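 active = mean signal decrease across replicates above about 35% based on untreated-well scatter, with enough replicates individually passing, limit read from the data; inconclusive = no rule stated though some were filed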;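 note: 0% = median of neutral control wells and 100% = median of positive control wells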
# 3T3 cytotox 2: NIH/3T3 fibroblast cytotoxicity, confirmation, cytotoxicity control, cell-based, cherry-pick, single point, set 2 | inhibition, % at 24.9 µM | 5,600 tested, 56% active | shares compounds with T cruzi growth-1 | NIH/3T3 viability, CellTiter-Glo ATP luminescence, 90 h;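 active = mean loss of cell viability signal at or above a set limit, and enough replicates individually reaching it; inconclusive = meets only the mean limit or only the replicate share; inactive = meets neither condition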;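 note: 0% = median of neutral control wells and 100% = median of positive control wells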
# Starred values were filed as active, the others as inactive; ? = inconclusive; nt = not tested or not shown.
SMILES,C diff HTS,Pf Dd2 inh,T cruzi growth-1,T cruzi growth-2,T cruzi growth-3,3T3 cytotox,3T3 cytotox 2
C[C@@H]1CN([C@H](C)CO)C(=O)Cc2cc(NC(=O)Nc3ccc4c(c3)OCO4)ccc2O[C@H]1CN(C)C(=O)Nc1ccc(C(F)(F)F)cc1,2,-27,10,nt,nt,nt,nt
CC=Cc1ccc2n(c1=O)C[C@@H]1[C@@H](CO)[C@H](C(=O)N(C)C)[C@H]2N1C(=O)c1ccccc1 (mixture of isomers),-4,-8,-3,nt,nt,nt,nt
C[C@@H]1CN([C@@H](C)CO)C(=O)c2cccc(N(C)C)c2O[C@@H]1CN(C)Cc1ccc(C(=O)Nc2ccccc2N)cc1,2,-82*,113*,104*,42,31,73*
O=C(C[C@H]1CC[C@H](NC(=O)Nc2ccc(C(F)(F)F)cc2)[C@@H](CO)O1)NCc1cc(F)cc(F)c1,nt,-39,103*,77,-24,-7,10
O=C(NC1CCCC1)N1CCCCN2[C@H](CO)[C@H](c3ccc(-c4cncnc4)cc3)[C@@H]2C1,-1,-10,102*,20,0,11,10
C[C@@H]1CN([C@H](C)CO)C(=O)c2c(c3ccccc3n2C)-c2ccccc2CO[C@H]1CN(C)Cc1ccc2c(c1)OCO2,-4,-37,nt,nt,nt,nt,nt
CN(C)C(=O)c1cccc(-c2ccc3c(c2)[C@H]2[C@H](CCN2S(=O)(=O)c2ccccc2)[C@@H](CO)N3)c1,3,-19,100*,96*,81,10,17
CNC[C@H]1Oc2ccc(NC(=O)Nc3ccccc3)cc2C(=O)N([C@H](C)CO)C[C@@H]1C,1,-4,-46,nt,nt,nt,nt
COc1ccc2c3c(n(C)c2c1)[C@H](CO)N(CC1CC1)CC31CN(C(C)=O)C1,8,15,nt,nt,nt,nt,nt
CN1c2ccc(Br)cc2[C@@H]2[C@@H](CCN2S(=O)(=O)c2cccc(F)c2)[C@@H]1CO,6,14,?,92,53,48*,41*
CC(C)C#Cc1ccc([C@@H]2[C@@H](CO)N3CCCCN(C(=O)NC(C)C)C[C@@H]23)cc1,-9,13,77,nt,nt,nt,nt
C[C@@H]1CN([C@H](C)CO)C(=O)c2cc(NC(=O)c3ccncc3)ccc2O[C@H]1CN(C)C(=O)NC1CCCCC1,-3,16,nt,nt,nt,nt,nt
C[C@H](CO)N1C[C@H](C)[C@@H](CN(C)C(=O)Nc2ccc(F)cc2)Oc2cc(/C=C/c3ccccc3)ccc2S1(=O)=O,8,-67,124*,109*,98*,-1,?
C[C@H](CO)N1C[C@H](C)[C@H](CN(C)C(=O)Nc2ccc(C(F)(F)F)cc2)OCCCC[C@H](C)Oc2ccc(N(C)C)cc2C1=O,-2,-65,101*,106*,78,-4,39*
C/C=C/c1cnc2c(c1)C(=O)N([C@@H](C)CO)C[C@H](C)[C@H](CN(C)Cc1ccccc1F)O2,-2,5,nt,nt,nt,nt,nt
C[C@@H]1CCCCO[C@@H](CN(C)C(=O)Nc2ccccc2)[C@@H](C)CN([C@H](C)CO)C(=O)c2cc(NS(=O)(=O)c3ccc(Cl)cc3)ccc2O1,1,-7,48,nt,nt,nt,nt
COc1ccc(-c2ccc3c(c2)[C@@H]2[C@@H](CCN2Cc2ccncc2)[C@@H](CO)N3)cc1,47,-79,84,nt,nt,nt,nt
COc1ccc(S(=O)(=O)N(C)C[C@H]2OCc3cn(nn3)CCCC(=O)N([C@@H](C)CO)C[C@H]2C)cc1,nt,-23,-20,nt,nt,nt,nt
C[C@@H]1CN([C@@H](C)CO)C(=O)c2c(c3ccccc3n2C)-c2ccccc2CO[C@H]1CN(C)S(=O)(=O)c1ccccc1,nt,-72,78,nt,nt,nt,nt

# Screens: PubChem, Broad Institute
